Mdm2 MdmX PPI – human Mdm2/MdmX binding inhibition. O15151+Q00987. SaOS-2 split-luciferase Mdm2/MdmX complementation, luminescence. inhibition, % at 8 µM. actives 3% (n = 330,000). AID 485346;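 active = inhibition of at least 50% at 8 µM in the primary screen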
Target sequence (O15151 whole entry, looked up): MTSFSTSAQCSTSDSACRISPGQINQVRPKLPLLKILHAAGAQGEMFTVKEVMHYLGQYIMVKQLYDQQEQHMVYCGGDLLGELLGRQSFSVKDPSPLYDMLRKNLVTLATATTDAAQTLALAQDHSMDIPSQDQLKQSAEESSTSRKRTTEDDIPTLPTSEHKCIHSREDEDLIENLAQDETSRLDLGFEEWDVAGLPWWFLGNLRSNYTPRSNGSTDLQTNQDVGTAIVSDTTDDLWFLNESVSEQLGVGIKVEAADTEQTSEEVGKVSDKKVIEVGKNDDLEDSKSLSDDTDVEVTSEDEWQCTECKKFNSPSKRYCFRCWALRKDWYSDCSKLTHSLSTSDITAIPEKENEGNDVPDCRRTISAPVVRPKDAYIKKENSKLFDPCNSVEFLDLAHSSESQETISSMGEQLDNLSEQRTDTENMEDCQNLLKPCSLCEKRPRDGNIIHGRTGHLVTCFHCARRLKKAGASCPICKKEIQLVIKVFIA
Target sequence (Q00987 whole entry, looked up): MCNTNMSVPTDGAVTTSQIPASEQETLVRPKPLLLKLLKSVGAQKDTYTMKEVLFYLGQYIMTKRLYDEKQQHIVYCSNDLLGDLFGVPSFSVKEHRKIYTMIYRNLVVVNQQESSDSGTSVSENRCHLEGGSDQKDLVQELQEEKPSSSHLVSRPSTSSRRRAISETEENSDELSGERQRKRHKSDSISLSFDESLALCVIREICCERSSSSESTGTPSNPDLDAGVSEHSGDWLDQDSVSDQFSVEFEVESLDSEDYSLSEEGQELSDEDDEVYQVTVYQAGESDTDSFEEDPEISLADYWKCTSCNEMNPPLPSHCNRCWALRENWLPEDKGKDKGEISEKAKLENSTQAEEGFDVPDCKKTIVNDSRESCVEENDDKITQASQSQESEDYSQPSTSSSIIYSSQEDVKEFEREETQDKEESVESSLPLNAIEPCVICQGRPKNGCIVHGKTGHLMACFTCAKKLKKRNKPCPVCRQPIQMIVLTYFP
Gli-Sufu antag – blocks Gli-Sufu signaling in a luciferase reporter | actives 0.74% (n = 340,000) | Sufu-KO-LIGHT fibroblasts, Gli luciferase reporter luminescence | AID 588413 | inhibition, % at 5 µM;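 active = inhibition above about 55%, limit read from the data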;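 note: 0% = DMSO-treated cells and 100% = wells with medium but no cells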
697 NFkB inh – inhibitors of the PMA/ionomycin-induced NF-kB reporter in 697 B cells | 697 B-cell NF-kB luciferase reporter, 16 h | inhibition, % at 4 µM | actives 0.33% (n = 330,000) | AID 435022; in the data active = inhibition above about 35%
Jurkat NFkB inh – inhibitors of the PMA/ionomycin-induced NF-kB reporter in Jurkat cells. PMA/ionomycin-induced NF-kB luciferase reporter, luminescence. inhibition, % at 4 µM. actives 0.53% (n = 330,000). AID 435003; in the data active = inhibition above about 50%
Beta apoptosis – beta cell apoptosis inhibition. INS-1E cytokine-induced death, ATP luminescence, 48 h; percent of positive-control rescue, neutral wells zero. actives 0.8% (n = 300,000). protection from apoptosis, % (concentration not given with the values);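 active = Every replicate reaches about 75%, or at least half do and their mean reaches it too, limit read from the data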;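 note: 0% = cytokine-treated negative control wells and 100% = positive control rescue; higher means more ATP so stronger rescue from cytokine killing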
697 NFkB conf – lowers PMA/ionomycin-induced NF-kB signal in 697 B cells | actives 35% (n = 2,000) | shares compounds with 697 NFkB inh | inhibition, % at 4 µM | AID 449746 | 697 B-cell NF-kB luciferase, 16 h; in the data active = inhibition mostly above about 28%, no sharp cut-off; inactive = mostly below about 22%
* marks the source's active call; other numbers are inactive results. Only some compounds are listed: those with a hit (about 4% of all), similar ones and a draw of the others.

Results for CCOc1ccc(OCc2cccc(C(=O)N/N=C/c3cccnc3)c2)cc1 ?
Mdm2 MdmX PPI: -22; Gli-Sufu antag: -153; 697 NFkB inh: 67*; Jurkat NFkB inh: 41; Beta apoptosis: 7; 697 NFkB conf: 52*

What do the screens show for `CN=c1scc(C)n1/N=C/c1ccc2c(c1)OCO2`?
Mdm2 MdmX PPI: -36; Gli-Sufu antag: -83; 697 NFkB inh: -273; Jurkat NFkB inh: -131; Beta apoptosis: 1; 697 NFkB conf: -262

Results for COc1cccc(OC)c1C(=O)Nc1cc(Cl)ccc1N1CCOCC1 ?
Mdm2 MdmX PPI: 9; Gli-Sufu antag: -4; 697 NFkB inh: 39*; Jurkat NFkB inh: -9; Beta apoptosis: 4; 697 NFkB conf: -4

What do the screens show for `CCOC(=O)c1ccc(-c2c(-c3ccc4c(c3)OCO4)noc2C)cc1F`?
Mdm2 MdmX PPI: -2; Gli-Sufu antag: -16; 697 NFkB inh: -14; Jurkat NFkB inh: 18; Beta apoptosis: 4

How did Cc1cccc(-c2ccc3ncnc(NCc4cccnc4)c3c2)c1 do in these assays?
Mdm2 MdmX PPI: -7; Gli-Sufu antag: 3; 697 NFkB inh: -18; Jurkat NFkB inh: 36; Beta apoptosis: -13

What do the screens show for `Cc1cc(NC(=O)c2ccccc2)nc2c1c(=O)oc1ccccc12`?
Mdm2 MdmX PPI: 3; Gli-Sufu antag: 2; 697 NFkB inh: 35*; Jurkat NFkB inh: -6; Beta apoptosis: 1; 697 NFkB conf: 10

What do the screens show for `CC(C)Cn1c(S(=O)(=O)O)nc2ccccc21`?
Mdm2 MdmX PPI: 24; Gli-Sufu antag: -34; 697 NFkB inh: 35*; Jurkat NFkB inh: -3; Beta apoptosis: -1; 697 NFkB conf: -23

What do the screens show for `Cc1ccc(O)c(-c2cc(C(F)(F)F)[nH]n2)c1`?
Mdm2 MdmX PPI: 16; Gli-Sufu antag: 5; 697 NFkB inh: 40*; Jurkat NFkB inh: 10; Beta apoptosis: 0; 697 NFkB conf: 22

What do the screens show for `Cc1nc(SCc2nc3c(C)cccc3[nH]2)c2oc3ccccc3c2n1`?
Mdm2 MdmX PPI: 2; Gli-Sufu antag: 8; 697 NFkB inh: -9; Jurkat NFkB inh: -5; Beta apoptosis: 7

Results for COc1cc(/C=C/C(=O)OCC(=O)N(CC(C)C)c2c(N)n(Cc3ccccc3)c(=O)[nH]c2=O)ccc1O ?
Gli-Sufu antag: 3

Results for CCOc1ccc(NC(=O)c2ccc(OC)cc2)cc1 ?
Mdm2 MdmX PPI: -50; Gli-Sufu antag: -64; 697 NFkB inh: -35; Jurkat NFkB inh: -39; Beta apoptosis: 0

Results for COc1cc(Br)c(C(=O)c2nccc3cc(OC)c(OC)cc23)cc1OC ?
Mdm2 MdmX PPI: 24; Gli-Sufu antag: 2; 697 NFkB inh: 39*; Jurkat NFkB inh: 15; Beta apoptosis: -11; 697 NFkB conf: 30*

How did COc1cc(-c2[nH]nc3c2C(c2ccco2)C(C#N)=C(N)O3)cc(OC)c1OC (configuration not stated) do in these assays?
Mdm2 MdmX PPI: 4; Gli-Sufu antag: 4; 697 NFkB inh: 57*; Jurkat NFkB inh: 17; Beta apoptosis: -2; 697 NFkB conf: 37*

What do the screens show for `Cc1ccc2oc(-c3ccc(NC(=O)c4cccnc4)cc3)nc2c1`?
Mdm2 MdmX PPI: -145; Gli-Sufu antag: -25; 697 NFkB inh: -395; Jurkat NFkB inh: -76; Beta apoptosis: 86*; 697 NFkB conf: -369

What do the screens show for `Cc1ccc2nc(NC(=O)c3cccs3)sc2c1`?
Mdm2 MdmX PPI: -66; Gli-Sufu antag: -119; 697 NFkB inh: -434; Jurkat NFkB inh: -138; Beta apoptosis: 23; 697 NFkB conf: -455

Results for CCCCOc1ccc(C(=O)N2CCN(CC(=O)Nc3ccc(C)cc3)CC2)cc1OC ?
Mdm2 MdmX PPI: 22; Gli-Sufu antag: 2; 697 NFkB inh: 2; Jurkat NFkB inh: 0; Beta apoptosis: 1

How did CC1CCC(C(C)C)C(OC(=O)C[n+]2cccc(C(N)=O)c2)C1 (configuration not stated) do in these assays?
Mdm2 MdmX PPI: 12; Gli-Sufu antag: -28; 697 NFkB inh: 12; Jurkat NFkB inh: 1; Beta apoptosis: -7
